The nature of experiment [1]: qHTS assay to identify small molecule agonists of the peroxisome proliferator-activated receptor delta (PPARd) signaling pathway - cell viability counter screen (AID 743211). Further: nearly all actives have a fitted effect of over 55% in size. Further: potency means the concentration at half of the fitted maximal effect. The procedure, abridged:
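HEK293H PPARd-bla, 3000 cells/well; 5 h preincubation 37C/5% CO2; cpd in DMSO, 17 h 37C; B/G FRET substrate 2 h RT; CellTiter-Glo 30 min RT, luminescence.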

The target in experiment [2] is Peroxisome proliferator-activated receptor delta (Homo sapiens) (UniProt Q03181). In words: qHTS assay to identify small molecule agonists of the peroxisome proliferator-activated receptor delta (PPARd) signaling pathway (AID 743212; calls by dose curve). The method, boiled down: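 Tox21 library screened in GeneBLAzer PPARd UAS-bla HEK293H cells. After compound treatment at 37 C, a FRET-based beta-lactamase substrate was applied for 2 h and fluorescence recorded.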

For experiment [3] the target is unchanged. In words: qHTS assay to identify small molecule antagonists of the peroxisome proliferator-activated receptor delta (PPARd) signaling pathway (AID 743215; active means well fitted inhibition curve with a large enough effect in the signal ratio in the repeat runs, not every such curve was filed as active; the % refers to the signal ratio;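 further: cells stimulated with agonist L165041 at 300 nM final during compound exposure; series mostly up to about 62 µM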). The method, boiled down: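 Here, a reporter line (HEK293H, beta-lactamase under a UAS) measures PPARd signaling. Compounds are tested against agonist L165041 at 300 nM final concentration over 17 h at 37 C, with fluorescence read after substrate.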

The nature of experiment [4]: qHTS assay to identify small molecule agonists of the farnesoid-X-receptor (FXR) signaling pathway - cell viability counter screen (AID 743218). Further: nearly all actives have a fitted effect of over 45% in size. Further: potency means the concentration at half of the fitted maximal effect. The method, boiled down:
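Quantitative HTS counter screen measuring ATP-based viability via CellTiter-Glo luminescence in HEK 293T cells carrying a UAS-driven beta-lactamase reporter, after 16 h compound exposure at 37 C.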

A short description of experiment [5]: qHTS assay to identify small molecule antagonists of the farnesoid-X-receptor (FXR) signaling pathway - cell viability counter screen (AID 743221; active means well fitted cell-killing curve with a large enough effect in the repeat runs, not every such curve was filed as active; further: nearly all actives have a fitted effect of over 50% in size; further: potency means the concentration at half of the fitted maximal effect). The procedure, abridged:
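Luminescence from CellTiter-Glo measures cytotoxicity in GeneBLAzer FXR-UAS-bla HEK 293T cells. Cells were exposed to compounds with 50 uM chenodeoxycholic acid (final) for 16 h at 37 C, in wells also used for the reporter readout.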

Experiment [6] can be described thus: qHTS assay to identify small molecule agonists of the NFkB signaling pathway - cell viability counter screen (AID 1159515; calls by dose curve; further: nearly all actives have a fitted effect of over 55% in size; further: potency means the concentration at half of the fitted maximal effect). The procedure, abridged: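 Tox21 library compounds were tested for cytotoxicity against NFkB-bla ME-180 cells during a 5 hr exposure at 37 C. CellTiter-Glo luminescence served as the viability read-out.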
Experiment [7] can be described thus: qHTS assay to identify small molecule agonists of the endoplasmic reticulum stress response signaling pathway - cell viability counter screen (AID 1159517; calls by dose curve; further: nearly all actives have a fitted effect of over 50% in size; further: potency means the concentration at half of the fitted maximal effect). The procedure, abridged: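 In parallel with the ESRE reporter read, cytotoxicity was scored by CellTiter-Glo luminescence (30 min, room temperature) on HeLa ESRE-bla cells dosed for 5 hr.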
A short description of experiment [8]: qHTS assay to identify small molecule antagonists of the retinoid-related orphan receptor gamma (ROR-gamma) signaling pathway - cell viability counter screen (AID 1159520). Further: nearly all actives have a fitted effect of over 50% in size. Further: potency means the concentration at half of the fitted maximal effect. The procedure, abridged:
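Tet-on ROR gamma CHO cells were given compounds for 2 hr, then doxycycline hyclate at 1 uM final, and incubated 16 hr at 37 C. Viability was measured as ATP content by CellTiter-Glo luminescence.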

Experiment [9] is described as follows: qHTS assay to identify small molecule agonists of the AP-1 signaling pathway - cell viability counter screen (AID 1159525; calls by dose curve; further: nearly all actives have a fitted effect of over 55% in size; further: potency means the concentration at half of the fitted maximal effect). The procedure, abridged: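 Same-well cytotoxicity counter screen of the Tox21 10K library in ME-180 cells. The readout is ATP-dependent luminescence after 5 h compound treatment. Data are normalised to DMSO and tetra n-octyl ammonium bromide controls.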

Experiment [10] is described as follows: qHTS assay to identify small molecule antagonists of the peroxisome proliferator-activated receptor delta (PPARd) signaling pathway - cell viability counter screen (AID 743213). Further: nearly all actives have a fitted effect of over 50% in size. Further: potency means the concentration at half of the fitted maximal effect. The method, boiled down:
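PPARd-bla HEK293H cells (3000/well) got compound plus 300 nM L165041 agonist for 17 h at 37 C. Viability in the same wells came from CellTiter-Glo luminescence after 30 min at room temperature.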

The target in experiment [11] is Vitamin D3 receptor (Homo sapiens) (UniProt P11473). Kind of experiment: qHTS assay to identify small molecule agonists of the vitamin D receptor (VDR) signaling pathway (AID 743222; calls by dose curve). The method, boiled down: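 Tox21 cell reporter format: VDR-bla line, 16 h compound exposure in 5% CO2 at 37C, then fluorescence intensity after 2 h with LiveBLAzer B/G FRET substrate.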

For experiment [12] the target is unchanged. In words: qHTS assay to identify small molecule antagonists of the vitamin D receptor (VDR) signaling pathway (AID 743223; active means well fitted inhibition curve with a large enough effect in the signal ratio in the repeat runs, not every such curve was filed as active; the % refers to the signal ratio; further: potency means the concentration at half of the fitted maximal effect). The method, boiled down:
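Antagonist mode uses 1alpha,25-dihydroxyvitamin D3 at 3 nM final as stimulus. VDR-bla cells receive compounds in DMSO, incubate 16 h at 37C, then a beta-lactamase FRET substrate for 2 h at room temperature before fluorescence measurement.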

Experiment [13] in a line: qHTS assay to identify small molecule antagonists of the vitamin D receptor (VDR) signaling pathway - cell viability counter screen (AID 743225). Further: nearly all actives have a fitted effect of over 50% in size. Further: potency means the concentration at half of the fitted maximal effect. The method, boiled down:
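Read-out: CellTiter-Glo luminescence measured 30 min after reagent addition at room temperature. Cells were VDR-bla HEK 293T exposed 16 h at 37C, 5% CO2, to compound with 3 nM final calcitriol agonist.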

The nature of experiment [14]: qHTS assay to identify small molecule agonists of the endoplasmic reticulum stress response signaling pathway (AID 1159516; active means well fitted activation curve with a large enough effect in the signal ratio in the repeat runs, not every such curve was filed as active; the % refers to the signal ratio). The method, boiled down: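 Fluorescence at 460 and 530 nm (405 nm excitation) reports beta-lactamase from an ER stress response element in HeLa cells treated 5 hr at 37 C.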
Experiment [15] concerns the target Nuclear receptor ROR-gamma (Homo sapiens) (UniProt P51449). Kind of experiment: qHTS assay to identify small molecule antagonists of the retinoid-related orphan receptor gamma (ROR-gamma) signaling pathway (AID 1159521; further: nearly all actives have a fitted effect of over 50% in size; further: potency means the concentration at half of the fitted maximal effect). The procedure, abridged: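 CHO Tet-on RORγ, RORE-luc reporter. Cpd 2 h pre-incubation, then dox hyclate 1 uM final, 16 h, 37 C/5% CO2. ONE-Glo luminescence; decrease = antagonist.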

Experiment [16] in a line: qHTS assay to identify small molecule agonists of the AP-1 signaling pathway (AID 1159526; calls by dose curve).
The target in experiment [17] is Bile acid receptor (Homo sapiens) (UniProt Q96RI1). Kind of experiment: qHTS assay to identify small molecule agonists of the farnesoid-X-receptor (FXR) signaling pathway (AID 743220; active means well fitted activation curve with a large enough effect in the signal ratio in the repeat runs, not every such curve was filed as active; the % refers to the signal ratio). The procedure, abridged:
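FXR-UAS-bla HEK 293T cells carrying a UAS-driven beta-lactamase reporter were plated for 5 h at 37C/5% CO2, then exposed to DMSO-dissolved Tox21 10K compounds for 16 h at 37C. A LiveBLAzer B/G FRET substrate was loaded for 2 h at room temperature before fluorescence reading.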

Experiment [18] is described as follows: qHTS assay to identify small molecule agonists of the vitamin D receptor (VDR) signaling pathway - cell viability counter screen (AID 743224). Further: nearly all actives have a fitted effect of over 50% in size. Further: potency means the concentration at half of the fitted maximal effect. The method, boiled down: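 CellTiter-Glo viability readout on VDR-bla cells, measured after 16 h of compound treatment at 37C in the same wells.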
In experiment [19] the target is Retinoic acid receptor RXR-alpha (Homo sapiens) (UniProt P19793). Kind of experiment: qHTS assay to identify small molecule agonists of the RXR signaling pathway (AID 1159527; calls by dose curve; further: nearly all actives have a fitted effect of over 35% in size). The method, boiled down: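 Read-out: beta-lactamase FRET ratio (405 nm excitation, 460 and 530 nm emission) after 2 hr substrate loading at room temperature. Cells were RXR-alpha-UAS-bla HEK 293T treated with compounds for 16 hr in 2% charcoal-stripped FBS medium.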

Structures are written as SMILES. “And” between values parts separate entries of the source, which are not always exact repeats. Equal values may be shown once. Results filed as inconclusive are left out. Where a structure was tested more than once in an assay, its records may differ in their call. The source made the active and inactive calls. Unless noted, the call rests on the fitted dose curve; in most records, active means well fitted curve in the direction sought with a large enough effect in the repeat runs; inconclusive means weak or mixed curves; inactive means no such curve, though single readings can be large; an effect the other way counts as inactive or inconclusive.

Chain of Peroxisome proliferator-activated receptor delta (Homo sapiens) (Q03181 whole entry, looked up): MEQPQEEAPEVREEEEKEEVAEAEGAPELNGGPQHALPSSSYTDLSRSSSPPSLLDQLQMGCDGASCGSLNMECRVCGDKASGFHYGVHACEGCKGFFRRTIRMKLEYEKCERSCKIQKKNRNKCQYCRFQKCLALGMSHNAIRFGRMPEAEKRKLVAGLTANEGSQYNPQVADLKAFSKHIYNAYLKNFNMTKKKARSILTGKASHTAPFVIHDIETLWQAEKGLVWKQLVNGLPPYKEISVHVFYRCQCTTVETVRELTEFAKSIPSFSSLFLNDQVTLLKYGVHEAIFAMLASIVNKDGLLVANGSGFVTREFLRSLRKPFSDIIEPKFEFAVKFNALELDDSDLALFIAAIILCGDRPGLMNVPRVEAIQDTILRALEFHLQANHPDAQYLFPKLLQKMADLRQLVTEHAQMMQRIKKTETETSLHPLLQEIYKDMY
Chain of Vitamin D3 receptor (Homo sapiens) (P11473 whole entry, looked up): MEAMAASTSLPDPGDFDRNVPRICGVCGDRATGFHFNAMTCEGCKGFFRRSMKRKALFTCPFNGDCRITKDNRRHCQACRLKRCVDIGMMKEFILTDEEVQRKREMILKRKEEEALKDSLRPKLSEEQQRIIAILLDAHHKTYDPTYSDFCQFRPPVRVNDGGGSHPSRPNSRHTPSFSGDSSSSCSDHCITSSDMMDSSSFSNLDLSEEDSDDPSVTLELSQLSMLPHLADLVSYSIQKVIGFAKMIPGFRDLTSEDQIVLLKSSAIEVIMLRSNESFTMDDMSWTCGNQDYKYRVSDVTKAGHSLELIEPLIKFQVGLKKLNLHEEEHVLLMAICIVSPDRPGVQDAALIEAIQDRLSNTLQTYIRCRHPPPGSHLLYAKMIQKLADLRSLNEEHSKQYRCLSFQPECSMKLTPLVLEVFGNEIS
Chain of Bile acid receptor (Homo sapiens) (Q96RI1 whole entry, looked up): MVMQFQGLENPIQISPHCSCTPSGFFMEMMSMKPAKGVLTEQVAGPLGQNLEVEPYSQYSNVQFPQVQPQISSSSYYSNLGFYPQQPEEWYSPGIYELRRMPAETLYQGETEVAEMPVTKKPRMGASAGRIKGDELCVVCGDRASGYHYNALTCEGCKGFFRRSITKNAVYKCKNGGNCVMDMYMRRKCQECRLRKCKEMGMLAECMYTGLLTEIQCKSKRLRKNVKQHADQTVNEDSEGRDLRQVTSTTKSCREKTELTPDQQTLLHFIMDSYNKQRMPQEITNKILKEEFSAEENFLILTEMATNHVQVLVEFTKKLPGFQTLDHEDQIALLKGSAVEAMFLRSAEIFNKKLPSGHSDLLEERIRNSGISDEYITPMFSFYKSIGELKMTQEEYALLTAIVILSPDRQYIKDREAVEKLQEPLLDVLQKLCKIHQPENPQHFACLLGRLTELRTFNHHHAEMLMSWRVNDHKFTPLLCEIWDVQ
Chain of Retinoic acid receptor RXR-alpha (Homo sapiens) (P19793 whole entry, looked up): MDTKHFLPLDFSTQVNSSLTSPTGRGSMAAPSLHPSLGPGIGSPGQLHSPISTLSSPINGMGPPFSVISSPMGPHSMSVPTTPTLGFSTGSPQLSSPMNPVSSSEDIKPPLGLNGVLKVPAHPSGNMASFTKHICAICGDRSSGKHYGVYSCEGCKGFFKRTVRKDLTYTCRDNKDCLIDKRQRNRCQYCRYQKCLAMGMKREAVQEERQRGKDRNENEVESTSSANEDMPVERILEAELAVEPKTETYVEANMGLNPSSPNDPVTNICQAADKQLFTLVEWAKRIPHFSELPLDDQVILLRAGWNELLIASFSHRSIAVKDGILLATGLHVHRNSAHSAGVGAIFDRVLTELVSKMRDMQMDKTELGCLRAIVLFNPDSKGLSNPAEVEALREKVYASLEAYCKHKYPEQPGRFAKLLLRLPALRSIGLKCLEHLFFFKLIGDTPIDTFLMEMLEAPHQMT

As for `c1ccc(N=NNc2ccccc2)cc1`, the Potency in experiment [1] is 56.8 µM (active). In addition, the Potency result in experiment [2], in experiment [3], in experiment [4], in experiment [5], in experiment [6] and in experiment [7] was “inactive” throughout. In addition, the Potency entry in [8] and in experiment [9] was “inactive” each time.

Turning to `CCN(CC)Cc1nccn1-c1ccc([N+](=O)[O-])cc1C(=O)c1ccccc1Cl`, the Potency entry in [1], in experiment [2], in [10], in experiment [3], in experiment [4] and in experiment [5] was “inactive” throughout. The Potency result in experiment [11], in experiment [12], in experiment [13], in [14], in experiment [7] and in experiment [8] was “inactive” each time. Besides, the Potency result in experiment [15], in experiment [9] and in experiment [16] was “inactive” each time.

`CCCCCCCCCCCCCCn1cc[n+](C)c1`: the Potency in [1] was 24.6 µM (active) and 21.6 µM (active) and inactive; in experiment [10], 21.6 µM (active); in [4], 21.9 µM (active) and inactive; in experiment [5], 24.6 µM (active) and 54.4 µM (active) and inactive; in experiment [18] it was 8.72 µM (active) and 24.3 µM (active) and inactive; in experiment [13] it was 27.6 µM (active) and 43.2 µM (active) and inactive. Also, the Potency in [7] is 6.18 µM (active) and 19.3 µM (active) and inactive; in [8], 27.4 µM (active) and 34 µM (active) and inactive; in experiment [9], 49.1 µM (active) and 48.5 µM (active) and inactive. The Potency entry in experiment [17], in [12], in [6] and in [19] was “inactive” each time.

On to `Cc1nn(-c2cc(NS(C)(=O)=O)c(Cl)cc2Cl)c(=O)n1C(F)F`, for which the Potency entry in [1], in experiment [2], in experiment [10], in [5], in experiment [11] and in experiment [12] was “inactive” in each case. Also, the Potency result in [18], in experiment [13], in experiment [6], in experiment [7], in experiment [15] and in experiment [9] was “inactive” in each case. Also, the Potency result in experiment [16] was “inactive”.

For the compound `CC1(C)[C@H](/C=C2\CCSC2=O)[C@@H]1C(=O)OCc1coc(Cc2ccccc2)c1`, the Potency entry in experiment [1], in experiment [2], in [4], in experiment [18], in experiment [6] and in [7] was “inactive” throughout. For the same compound, the Potency result in [9] is “inactive”. For the same compound, the Potency in [15] is 27.3 µM (active).

`N#Cc1sc2c(=O)c3ccccc3c(=O)c=2sc1C#N`: the Potency is 7.76 µM (active) in [1]; 12.3 µM (active) in experiment [10]; 34.7 µM (active) in [4]; 4.9 µM (active) in [18]; 11 µM (active) in [13]; 1.95 µM (active) in experiment [6]. Moreover, the Potency in [7] was 6.92 µM (active); in experiment [8] it was 2.17 µM (active); in [15] it was 13.7 µM (active); in experiment [9], 389 nM (active).

`Clc1ccc(C(c2ccc(Cl)cc2)C(Cl)Cl)cc1`: the Potency in experiment [1] was 44.4 µM (active); in experiment [18] it was 49.8 µM (active) and 38.9 µM (active); in experiment [6], 49.8 µM (active); in experiment [7], 22.2 µM (active) and 54.9 µM (active); in [15], 55.4 µM (active) and 54.5 µM (active); in experiment [9], 24.9 µM (active) and 34.7 µM (active). For the same compound, the Potency entry in experiment [2], in [5], in [11] and in experiment [12] was “inactive” throughout.

With `O=C1C2(Cl)C3(Cl)C4(Cl)C(Cl)(Cl)C5(Cl)C3(Cl)C1(Cl)C5(Cl)C24Cl` (stereo unspecified), the Potency in experiment [1] was 48.2 µM (active) and 46.9 µM (active); in experiment [10], 54 µM (active); in experiment [5] it was 54 µM (active); in experiment [12], 54 µM (active); in experiment [18], 48.2 µM (active) and 41.8 µM (active); in experiment [13] it was 48.2 µM (active) and 46.9 µM (active). Besides, the Potency is 52.6 µM (active) in experiment [6]; 48.2 µM (active) in experiment [7]; 21.3 µM (active) and 46.5 µM (active) in experiment [8]; 30400 nM (active) in experiment [9]. For the same compound, the Potency entry in experiment [2] and in experiment [11] was “inactive” throughout.

As for `CC(C)[C@@H](Nc1ccc(C(F)(F)F)cc1Cl)C(=O)OC(C#N)c1cccc(Oc2ccccc2)c1` (stereo partly specified), the Potency result in [1], in experiment [4], in experiment [17], in experiment [5], in [11] and in experiment [18] was “inactive” each time. Besides, the Potency result in experiment [13], in [6], in [7], in experiment [8] and in [9] was “inactive” throughout.

(Values after PubChem BioAssay (Tox21).)
